Source: PubChem BioAssay (NCATS)
Results filed as inconclusive are left out. Unmarked numbers belong to inactive results. Active and inactive are the calls of the source. Calls follow the shape of the dose curve; as a rule, active = well fitted inhibition curve with a large enough effect; inconclusive = small, poorly fitted or top-dose-only effect; inactive = flat fitted curve, though single readings scatter. Positions of bridges follow the written chain, without caps; N, C: chain ends. Non-standard residues stand in square brackets, D forms with d. Residues, ends and D or L forms follow the SMILES beside them. ξ: configuration not given here. *: point of attachment. Octanoyl(6-Me) = CCC(C)CCCCC(=O)*; ξThr(3R) = C[C@@H](O)C(N)C(=O)O; dDab = NCC[C@@H](N)C(=O)O; Dab = NCC[C@H](N)C(=O)O

Each compound was assayed on WaGa (assay: qHTS assay to identify novel small-molecules to repurpose for Merkel cell carcinoma treatment (AID 1296009; also: nearly all actives have a fitted effect of over 60% in size)). Conditions: MCC and control cell lines, CellTiter-Glo viability, 72 h; series mostly up to 46 µM; activity change, negative = cytotoxicity: at the top concentration.
In short: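 Cell viability measured by CellTiter-Glo following 72 hr compound treatment at 37 degree celsius, with NPC and MIPE libraries tested in 8- and 11-point concentration series.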
% is scaled to controls: 0 for no effect and ±100 for the full control effect; potency is read from the fitted curve at half-maximal effect.

| Structure (SMILES) | activity change, negative = cytotoxicity | Potency |
| --- | --- | --- |
| COc1ccc2cc([S+]([O-])Cc3ncc(C)c(OC)c3C)nc2c1 | -2.77% |  |
| CCN(C(=O)c1c(O)c2c(Cl)cccc2n(C)c1=O)c1ccccc1 | -7.12% |  |
| COc1cc(OC)c(NC(=O)Nc2cc(C)on2)cc1Cl | -1.77% |  |
| CC(C)N(CC[C@H](c1ccccc1)c1cc(CO)ccc1O)C(C)C | 2.47% |  |
| CN1C(C(=O)Nc2ccccn2)=C(O)c2sc(Cl)cc2S1(=O)=O | -20.3% |  |
| CN[C@@H]1C[C@H]2O[C@@](C)([C@H]1OC)n1c3ccccc3c3c4c(c5c6ccccc6n2c5c31)C(=O)N[C@H]4O |  | 1320 nM (active) |
| O=c1ccn([C@@H]2O[C@H](CO)[C@H](O)[C@@H]2F)c(=O)[nH]1 | 1.73% |  |
| CC(C=CC(=O)NO)=C[C@@H](C)C(=O)c1ccc(N(C)C)cc1 |  | 743 nM (active) |
| CC(=O)OC[C@@H]1O[C@@H](n2ccc(=O)[nH]c2=O)[C@H](OC(C)=O)[C@H]1OC(C)=O | -4.8% |  |
| C[C@H](NCc1ccc2c(c1)nc(NC(=O)c1ccc(-c3cn[nH]c3)s1)n2CCc1ccccc1)C(C)(C)C |  | 4690 nM (active) |
| CNC(=O)c1ccc(Nc2cc(Nc3ccccc3S(=O)(=O)C(C)C)c3cc[nH]c3n2)nc1 |  | 4180 nM (active) |
| Cn1cc(C2=C(c3c4n(c5ccccc35)CCC(CN)C4)C(=O)NC2=O)c2ccccc21 (stereo unspecified) |  | 20900 nM (active) |
| CCOC(=O)C=C[C@H](C[C@@H]1CCNC1=O)NC(=O)[C@@H](CC(=O)[C@@H](NC(=O)c1cc(C)on1)C(C)C)Cc1ccc(F)cc1 | 7.51% |  |
| CC(C)(O)CC[C@@H](O)[C@](C)(O)[C@H]1CC[C@@]2(O)C3=CC(=O)[C@@H]4C[C@@H](O)[C@@H](O)C[C@]4(C)[C@@H]3CC[C@]12C | -4.71% |  |
| O=c1[nH]c(=O)n([C@H]2C[C@@H](O)[C@@H](CO)O2)cc1C=CBr | -11.7% |  |
| CC(=O)NCC(=O)N1[C@H]2CC[C@H]1c1cc(Nc3ncc(C(F)(F)F)c(NC4CCC4)n3)ccc12 |  | 264 nM (active) |
| CC(Oc1ccc(O)cc1)(P(=O)(O)O)P(=O)(O)O | -14.8% |  |
| O=C(NNC(=O)c1ccc(CNS(=O)(=O)c2ccc(F)c(Cl)c2)cc1)c1ccccc1 | 6.61% |  |

| Structure (SMILES) | activity change, negative = cytotoxicity | Potency |
| --- | --- | --- |
| CCN(CC)CCNC(=O)c1c(C)[nH]c(C=C2C(=O)Nc3ccc(F)cc32)c1C |  | 13600 nM (active) |
| C[C@](Cc1c[nH]c2ccccc12)(NC(=O)OC1C2CC3CC(C2)CC1C3)C(=O)NC[C@H](NC(=O)CCC(=O)O)c1ccccc1 (stereo partly specified) | -4.9% |  |
| C[C@H](CCC(=O)O)[C@H]1CC[C@H]2[C@@H]3[C@H](O)C[C@@H]4C[C@H](O)CC[C@]4(C)[C@@H]3CC[C@]12C | -2.13% |  |
| CC1(C)CC(O)CC(C)(C)N1[O] | 5.42% |  |
| c1coc(CNc2ncnc3nc[nH]c23)c1 | -5.08% |  |
| CCC(C)CCCCC(=O)N[C@@H](CCN)C(=O)NC(C(=O)N[C@H](CCN)C(=O)N[C@@H]1CCNC(=O)C([C@@H](C)O)NC(=O)[C@@H](CCN)NC(=O)[C@@H](CCN)NC(=O)[C@@H](CC(C)C)NC(=O)[C@H](Cc2ccccc2)NC(=O)[C@H](CCN)NC1=O)[C@@H](C)O (stereo partly drawn) ({Octanoyl(6-Me)}-[Dab][ξThr(3R)][dDab][dDab][Dab]F[dL][dDab][dDab][ξThr(3R)]; lactam 4-C) | 7.46% |  |
| CCOc1cc2ncc(C#N)c(Nc3ccc(OCc4ccccn4)c(Cl)c3)c2cc1NC(=O)C=CCN(C)C | -3.98% |  |
| CON=C(C(=O)N[C@@H]1C(=O)N2C(C(=O)O)=C(CSC(=O)c3ccco3)CS[C@H]12)c1csc(N)n1 | -5.34% |  |
| C=CCNC1=C2C[C@@H](C)C[C@H](OC)[C@@H](O)[C@@H](C)C=C(C)[C@H](OC(N)=O)[C@@H](OC)C=CC=C(C)C(=O)NC(=CC1=O)C2=O |  | 1660 nM (active) |
| COc1cccc2c1C(=O)c1c(O)c3c(c(O)c1C2=O)C[C@@](O)(C(=O)CO)C[C@@H]3O[C@H]1C[C@H](N)[C@@H](O)[C@H](C)O1 |  | 93.5 nM (active) |
| C[C@H](NC(=O)[C@@H](O)c1cc(F)cc(F)c1)C(=O)N[C@@H]1C(=O)N(C)c2ccccc2-c2ccccc21 | -0.503% |  |
| CC[C@H]1OC(=O)[C@H](C)[C@@H](O[C@H]2C[C@@](C)(OC)[C@@H](O)[C@H](C)O2)[C@H](C)[C@@H](O[C@@H]2O[C@@H](C)C[C@H](N(C)C)[C@@H]2O)[C@](C)(O)C[C@@H](C)C(=O)[C@H](C)[C@@H](O)[C@]1(C)O | -3.81% |  |
| NS(=O)(=O)OC[C@@H]1C[C@@H](n2ccc3c(N[C@H]4CCc5ccccc54)ncnc32)C[C@H]1O |  | 1480 nM (active) |
| CC(=O)O[C@H]1C[C@@H]2CC[C@H]3[C@H]4C[C@H]([N+]5(C)CCCCC5)[C@@H](OC(C)=O)[C@@]4(C)CC[C@@H]3[C@@]2(C)C[C@H]1N1CCCCC1 | 6.24% |  |
| CCCc1nc(C(C)(C)O)c(C(=O)O)n1Cc1ccc(-c2ccccc2-c2nn[nH]n2)cc1 | -1.89% |  |
| COc1ccc(C[C@@H](C)[C@@H](C)Cc2ccc(OC)c(OC)c2)cc1OC |  | 833 nM (active) |
| CCN(CC)CCCCNc1ncc2c(n1)N(C)C(=O)N(c1c(Cl)c(OC)cc(OC)c1Cl)C2 | -17.1% |  |
| CC(C)(C)[C@H](NC(=O)c1ccc(N)c(Cl)c1)C(=O)N1CCC[C@@H]1C(=O)N[C@H](C#N)CC(=O)O | -0.0966% [at 4.84 µM] |  |
